From PubChem BioAssay AID488856 (Sanford-Burnham Center for Chemical Genomics, 2010)
Hit rate of the full screen: of about 1,400 compounds, about 50 (4%) were called active. A selection follows. Values without a mark were called inactive.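 How the source made its calls: active means mean inhibition across replicates above about 26% (limit read from the data); inactive means the rest.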

Biological target: Caspase-3 (Homo sapiens) (UniProt P42574)
Assay: CASP3 inhibitor validation, counterassay for project on UBE2N polyubiquitination blockers, biochemical, one dose (AID 488856);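 further: plate controls were DMSO with caspase-3 for no effect and DMSO wells lacking enzyme for full effect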
Settings: Recombinant caspase-3, Caspase-Glo 3/7 luminescence, 60 min; at 20 µM; active compounds read high

Chain of Caspase-3 (Homo sapiens) (P42574 whole entry, looked up): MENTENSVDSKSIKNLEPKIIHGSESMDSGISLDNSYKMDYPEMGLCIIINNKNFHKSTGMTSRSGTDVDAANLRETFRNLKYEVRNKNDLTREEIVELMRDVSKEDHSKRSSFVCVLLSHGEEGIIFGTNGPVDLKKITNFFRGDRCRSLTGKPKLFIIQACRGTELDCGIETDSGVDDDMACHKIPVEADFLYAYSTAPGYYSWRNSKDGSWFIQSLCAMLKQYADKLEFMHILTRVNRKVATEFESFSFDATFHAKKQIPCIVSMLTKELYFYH

Row | SMILES | inhibition
1 | COc1ccc(C(CNC(=O)c2ccc(S(=O)(=O)Nc3ccccc3F)cc2)N(C)C)cc1 (stereo not given) | 2.2%
2 | CCN1CCN(CCNC(=O)c2ccc(/C=C3/Sc4ccccc4N(Cc4cccc(C)c4)C3=O)cc2)CC1 | 2.4%
3 | Cc1cccc(-n2cnc(C(=O)NNC(=S)Nc3ccccc3)c2)n1 | 0%
4 | Cn1c(C(=O)NCCCN2CCN(c3cccc(Cl)c3)CC2)cc2c(=O)n(C)c3ccccc3c21 | 1.8%
5 | O=c1c2c(nc3n1CCCCC3)sc1c(O)cccc12 | 77.2% (active)
6 | COc1cccc(N(C(=O)c2snc(C(N)=O)c2N)C(C(=O)NCC2CCCO2)c2c[nH]c3ccccc23)c1 (stereo not given) | -8.9%
7 | CCOC(=O)C1=C(c2ccccc2)O/C(=C(/C(=O)OC)C(F)(F)F)S1 | 1.4%
8 | CC(=O)NC(=S)NNC(=O)c1ccc(Br)cc1 | 6.4%
9 | Cc1cccc(OCC(O)CN2CCN(CCN3C(=O)c4cccc5cccc(c45)C3=O)CC2)c1C (stereo not given) | 2.6%
10 | O=c1cc(CO)oc(C(Nc2cccc([N+](=O)[O-])c2)c2ccccn2)c1O (stereo not given) | 1.9%
11 | CCCCCCCCCCOC(=O)Cn1c(COc2cccc(OC)c2)[n+](C)c2ccccc21 | 3.3%
12 | CCN1C(=NCc2ccc(OC)cc2)N[C@@H](CCc2ccccc2)[C@H](C(=O)NCc2ccc(OC)cc2)[C@H]1C | -3.2%
13 | CN(C(=O)CN(CCO)CC(=O)N(C)C(C)(C)Cc1ccccc1)C(C)(C)Cc1ccccc1 | -0.1%
14 | CN(C)CCCN(C(=O)c1ccc(S(=O)(=O)N2CCCCCC2)cc1)c1nc2ccc(Br)cc2s1 | 0.1%
15 | Cc1ccccc1C(=O)OC1OC(=O)C(Cl)=C1Nc1ccccc1 (stereo not given) | -0.3%
16 | COc1ccc(C(CNC(=O)c2cccc(NS(=O)(=O)c3ccc(C)c(F)c3)c2)N2CCCC2)cc1 (stereo not given) | 0.9%
17 | N#Cc1c(-c2ccc(Cl)cc2)c2c([nH]c1=S)CCCC2 | -1.9%
18 | COc1ccnc2c1c(=O)n(Cc1cccc(F)c1)c(=O)n2C | -0.3%
19 | CCN(CC)CCNC(=O)c1ccc(NC(=O)c2cc(-c3ccncc3)nc3ccccc23)cc1 | -3.4%
20 | O=c1cc(CO)oc(C(Nc2cccc(C(F)(F)F)c2)c2ccccn2)c1O (stereo not given) | -1.4%
21 | O=S(=O)(c1ccc(NC(=S)NN=C(C2CC2)C2CC2)cc1)N1CCOCC1 | 3.2%
22 | NC[C@H](Cc1ccccc1)NCCc1cc(C(F)(F)F)cc(C(F)(F)F)c1 | -2.6%
23 | CCOc1ccc2nc(N(CCCN(C)C)C(=O)c3ccc(C(=O)c4ccccc4)cc3)sc2c1 | 3.4%

Row | SMILES | inhibition
24 | COc1cccc(Cn2cnc3c([N+](=O)[O-])c(C)c(C)cc32)c1 | -0.7%
25 | Cc1ccc(N(C(=O)c2snc(C(N)=O)c2N)C(C(=O)NCC2CCCO2)c2c[nH]c3ccccc23)cc1 (stereo not given) | 0.8%
26 | CSCCC(NC(=O)c1ccc(Cl)cc1Cl)C(=O)NNC(=O)c1csc(N2CCOCC2)n1 (stereo not given) | 1.1%
27 | COc1cccc2sc3cc(NCC[C@@H]4CCCN4C)ccc3c(=O)c12 | 63.1% (active)
28 | C#CCOCCOCCOCCNc1nc(N2CCN(C(=O)C([C@@H](C)O)n3cc([C@@H](N)CCCCN)nn3)CC2)nc(N2CCN(C(=O)[C@H](CCCCN)n3cc(CN)nn3)CC2)n1 (stereo not given in full) | 1.6%
29 | Cc1ccc(C(C(=O)NCC2CCCO2)N(C(=O)c2snc(C(N)=O)c2N)c2ccc(C(C)C)cc2)o1 (stereo not given) | -0.8%
30 | C#CCOCCOCCOCCNc1nc(N2CCN(C(=O)CCCCCCCCCCNC(=O)[C@H]([C@@H](C)CC)n3cc(CCCCN=C(N)N)nn3)CC2)nc(N2CCN(C(=O)CCCCCCCCCCNC(=O)[C@H](CO)n3cc(CCCSC)nn3)CC2)n1 | -0.7%
31 | CN(C)c1ccnc2sc3c(=O)n(Cc4ccccc4)cnc3c12 | -2.2%
32 | CCOC(=O)N1CCN(C(=O)Cc2ccc(-n3c(=S)[nH]c4ccccc4c3=O)cc2)CC1 | -0.5%
33 | C#CCOCCOCCOCCNc1nc(N2CCN(C(=O)[C@H](CCCCN)n3cc([C@@H](N)C(C)CC)nn3)CC2)nc(N2CCN(C(=O)[C@H](Cc3ccc(O)cc3)n3cc([C@@H](N)C(C)CC)nn3)CC2)n1 (stereo not given in full) | -3.4%
34 | CCN(CC(=O)NCc1cccs1)C(=O)c1cccc(S(=O)(=O)Nc2ccccc2OC)c1 | -1.4%
35 | C#CCOCCOCCOCCNc1nc(N2CCN(C(=O)CCCCCCCCCCNC(=O)Cn3cc(CCCCCN)nn3)CC2)nc(N2CCN(C(=O)CCCCCCCCCCNC(=O)[C@H](CO)n3cc(CCCSC)nn3)CC2)n1 | 3%
36 | Cc1ccc(NC(=O)c2cnc(SCC(=O)NCC3CCCO3)n(C)c2=O)cc1 (stereo not given) | 96.8% (active)
37 | c1ccc(C[C@H]2CNCCN2CCC23CC4CC(CC(C4)C2)C3)cc1 | -0.9%
38 | CN1CCN(CCCNC(=O)c2ccc(/C=C3\Oc4ccccc4N(Cc4ccc(Cl)cc4)C3=O)cc2)CC1 | -0.4%
39 | CC(C)n1cnc2c(Nc3cccc(Cl)c3)nc(N(CCO)CCCO)nc21 | -1.5%
40 | Cc1ccc(-c2noc(CCC(=O)Nc3ccccc3N3CCN(C)CC3)n2)cc1 | -3.5%
41 | CN(C)CC(O)COc1ccc(C(C)(C)c2ccc(OCC(O)CN(C)C)cc2)cc1 (stereo not given) | 3.6%
42 | CC(=O)Nc1ccc(NC(=O)c2sc3nc4c(c(-c5ccc(C)cc5)c3c2N)CCC4)cc1 | 4.6%
43 | CCOC(=O)c1ccc(NC(=O)c2nc[nH]c2C(=O)NCc2ccccc2)cc1 | 1.9%
44 | O=C(CCCCCn1c(=O)[nH]c2ccccc2c1=O)NCCc1c[nH]c2ccccc12 | -2%
45 | CCC(C(=O)NC1CCCC1)N(C(=O)c1snc(C(N)=O)c1N)c1ccc2c(c1)OCCO2 (stereo not given) | 1.4%
